# According to PubChem BioAssay (Tox21):
# The source made the active and inactive calls. Calls follow the shape of the dose curve; as a rule, active = well fitted curve in the direction sought with a large enough effect in the repeat runs; inconclusive = weak or mixed curves; inactive = flat fitted curve, though single readings scatter.
# Assay: qHTS assay to test for compound auto fluorescence at 460 nm (blue) in HEK293 cell free culture (AID 720681)
# Conditions: cell-free medium, autofluorescence 405/460 nm (blue); series mostly up to 91.3 µM
# Source text: U.S. Tox21 Program National Center for Advancing Translational Sciences [NCATS] NIH Chemical Genomics Center [NCGC] U.S. Environmental Protection Agency [EPA] National Institutes of Environmental Health Sciences [NIEHS] National Toxicology Program [NTP] U.S. Food and Drug Administration [FDA] Tox21 Assay Overview: Compound auto fluorescence often interferes with screening of the compound library against various biological targets and signaling pathways. Some of these compounds may have fluorophoric properties. Such properties may interfere with the assay outputs resulting in false positives and/or negatives. To decrease such complications and ensure the compound activities are relevant in terms of biological response, the Tox21 10K compound library was screened for auto fluorescence. From the fluorophores used as reporter signals in our screening assays, the auto fluorescence equivalencies of compounds against three fluorophores have been evaluated: Triamterene, Fluorescein and Rose Bengal sodium for blue, green and red fluorescence, respectively. The fluorescence intensities were measured using Excitation/Emission wavelengths at 405/460nm, 485/535nm and 540/590nm for blue, green and red labels, respectively. This assay includes the blue fluorescence data.
# Tox21 Assay Protocol Summary: 5 uL of culture medium (DMEM containing 10% FBS) per well was dispensed into black wall/clear bottom 1536-well plates using a Multidrop Combi Dispenser (ThermoFisher Scientific, Waltham, MA). After 23 nL compound or DMSO vehicle was transferred into assay plate by a pintool work station (Kalypsys, San Diego, CA), fluorescence intensities in the assay plates were measured by an Envision (PerkinElmer, Shelton, CT) plate reader using three labels for measuring blue, green and red fluorescence at […] 460, 535 and 590nm respectively.
row,SMILES,outcome
1,C#CC(C)(C)NC(=O)c1cc(Cl)cc(Cl)c1,inactive
2,CC(Oc1ccc(Cl)cc1Cl)C(=O)O (stereo not given),inactive
3,NCC(O)c1ccc(O)cc1 (stereo not given),inactive
4,C#CCN(C)[C@H](C)Cc1ccccc1,inactive
5,Cc1ccc([N+](=O)[O-])cc1C,inactive
6,COc1ccc2c3c1O[C@H]1[C@@H](O)C=C[C@H]4[C@@H](C2)N(C)CC[C@@]341,inactive
7,CCOP(=S)(OCC)Oc1cnc2ccccc2n1,inactive
8,CCCN(CCC)c1c([N+](=O)[O-])cc(C(F)(F)F)cc1[N+](=O)[O-],inactive
9,O=S(=O)(c1ccc(O)cc1)c1ccc(O)cc1,inactive
10,ClCCBr,inactive
11,O=[N+]([O-])c1ccc([As](=O)(O)O)cc1,inactive
12,[O-][Cl+2]([O-])O,inactive
13,CC(C)C#N,inactive
14,COC(=O)NS(=O)(=O)c1ccc(N)cc1,inactive
15,CON(C)C(=O)Nc1ccc(Cl)c(Cl)c1,inactive
16,CN(C)CCO,inactive
17,Nc1ccc(Cc2ccc(N)cc2)cc1,inactive
18,CN1C(=O)CN=C(c2ccccc2)c2cc(Cl)ccc21,inactive
19,CC(C)(C)OOC(=O)c1ccccc1,inactive
20,c1ccc2c(c1)oc1ccccc12,inactive

row,SMILES,outcome
1,CN(C)[C@@H]1C(=O)C(C(N)=O)=C(O)[C@@]2(O)C(=O)C3=C(O)c4c(O)cccc4[C@@](C)(O)[C@H]3C[C@@H]12,inactive
2,Nc1ccc(Oc2ccc(N)cc2)cc1,inactive
3,BrCCBr,inactive
4,CCCN(CCC)N=O,inactive
5,O=[N+]([O-])c1ccc(Oc2ccc(Cl)cc2Cl)cc1,inactive
6,CCC[N+](=O)[O-],inactive
7,C1CN2CCN1CC2,inactive
8,CC(C)OC(=O)Nc1cccc(Cl)c1,inactive
9,CCCCCCCCCCCC#N,inactive
10,CNC(=O)Oc1ccccc1OC(C)C,inactive
11,CC(Br)C(=O)O (stereo not given),inactive
12,CCCCOC(=O)c1ccccc1C(=O)OCCCC,inactive
13,O=S(=O)(c1ccc(Cl)cc1)c1cc(Cl)c(Cl)cc1Cl,inactive
14,CN(C)N=O,inactive
15,Cc1[nH]c(=O)n(C(C)(C)C)c(=O)c1Cl,inactive
16,CC(C)(C)C(O)(CCc1ccc(Cl)cc1)Cn1cncn1 (stereo not given),inactive
17,CCCCN(CCCC)SN(C)C(=O)Oc1cccc2c1OC(C)(C)C2,inactive
18,c1cc2c3c(cccc3c1)CC2,inactive
19,COC(=O)c1ccccc1C(=O)OC,inactive
20,Nc1ccccc1C(=O)O,inactive
